Assay outcomes deposited in PubChem by The Scripps Research Institute Molecular Screening Center.
Most compounds without a hit are left out; they make up all but 4.8% or so of the library.
ssDAF12 agonist = activators of S. stercoralis DAF-12 nuclear receptor | 370,000 compounds, 1% hits | HEK293 ssDAF-12/GRIP1 lit1-tk-luc reporter, luminescence; % of 3 µM dafachronic acid response | activation, % at 6.8 µM;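 active = activation above the mean over all tested compounds plus 3 SD, cut at about 0.9% in these data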
hgDAF12 agonist = agonists of H. glycines DAF-12 nuclear receptor; HEK293 GAL4-hgDAF12 UAS-luciferase reporter, agonist luminescence; normalized to butyrate control; activation, % at 6.8 µM; 370,000 compounds, 1.8% hits;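 active = activation above a cutoff set at the mean of all screened compounds plus 3 SD, cut at about 10% in these data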
hcDAF12 agonist = activators of H. contortus DAF-12 nuclear receptor. HEK293 hcDAF-12 lit1-tk-luc reporter, luminescence; 0% DMSO, 100% Δ7-dafachronic acid. activation, % at 6.8 µM. 370,000 compounds, 1.4% hits. AID 652067;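 active = activation above the mean of all tested compounds plus 3 SD, cut at about 5.5% in these data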
DAX1 inh-1 = blocks DAX1 repression of SF-1 activated StAR promoter; HEK293T StAR-luciferase reporter, SF-1/DAX-1 repression relief; inhibition, % at 6.8 µM; 370,000 compounds, 1.1% hits; AID 652010;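 active = inhibition above the mean over all tested compounds plus 3 SD, cut at about 3.6% in these data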;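 also: higher inhibition means more luminescence from relief of DAX-1 repression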
DAX1 inh-2 = NR0B1 (DAX1) inhibition. P51843. HEK293 Gal4-DAX1 luciferase reporter, luminescence. inhibition, % at 6.75 µM. 340,000 compounds, 0.99% hits. AID 504766;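 active = inhibition above the mean over all tested compounds plus 3 SD, cut at about 4.2% in these data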;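 also: inhibition shows as a rise in luminescence from relieved DAX1 repression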
Target sequence (P51843 207-470 limits assumed): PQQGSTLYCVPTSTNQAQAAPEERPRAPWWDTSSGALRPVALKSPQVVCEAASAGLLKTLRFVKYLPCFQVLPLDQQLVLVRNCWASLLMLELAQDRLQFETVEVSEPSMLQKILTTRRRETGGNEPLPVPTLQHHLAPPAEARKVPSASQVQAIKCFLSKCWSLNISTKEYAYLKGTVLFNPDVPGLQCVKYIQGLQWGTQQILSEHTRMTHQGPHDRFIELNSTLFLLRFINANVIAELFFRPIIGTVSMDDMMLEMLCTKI
SMARCA2 activ = SMARCA2 function activation, primary screen. AID 652017. 370,000 compounds, 1% hits. activation, % at 9.1 µM. MG213 cells, MMTV-luciferase reporter, dexamethasone, overnight; in the data active = activation above about 7.8%
hgDAF12 ag = hgDAF-12 agonism, confirmation assay; shares compounds with hgDAF12 agonist; HEK293 GAL4-hgDAF12 luciferase reporter, agonist mode; percent of butyrate response; activation, % at 6.8 µM; 3,300 compounds, 80% hits; AID 743050;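 active = mean activation over triplicate wells above the hit cutoff derived from the earlier primary screen, cut at about 11% in these data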
LXR ag 2 = activates human LXR-beta, counter-screen for DAF-12 agonists. shares compounds with hgDAF12 agonist. HEK293 Gal4-LXR luciferase reporter, 24 h. activation, % at 6.8 µM. 3,300 tested, under 10 active. AID 743051;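 active = mean activation of the triplicate above a set limit carried over from the primary screen, none filed active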
Target sequence (P55055 whole entry, looked up, the tested form may be a part): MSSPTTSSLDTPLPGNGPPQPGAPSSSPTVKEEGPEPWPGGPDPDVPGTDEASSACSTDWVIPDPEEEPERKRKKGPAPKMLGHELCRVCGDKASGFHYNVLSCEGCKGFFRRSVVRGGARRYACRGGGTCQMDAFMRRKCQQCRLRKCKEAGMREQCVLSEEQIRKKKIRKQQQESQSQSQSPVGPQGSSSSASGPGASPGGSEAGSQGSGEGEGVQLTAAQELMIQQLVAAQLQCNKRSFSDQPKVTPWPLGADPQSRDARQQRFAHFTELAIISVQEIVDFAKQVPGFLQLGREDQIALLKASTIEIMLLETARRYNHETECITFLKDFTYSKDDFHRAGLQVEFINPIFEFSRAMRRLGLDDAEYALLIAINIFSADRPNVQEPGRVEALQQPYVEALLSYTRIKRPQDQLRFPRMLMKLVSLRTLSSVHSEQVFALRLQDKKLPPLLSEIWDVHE
A number is an active result.

What do the screens show for `CC(C)c1ccc(CN2CCC2(C)C(=O)Nc2cnc3ccccc3c2)cc1` (configuration not stated)?
ssDAF12 agonist: inactive; hgDAF12 agonist: inactive; hcDAF12 agonist: inactive; DAX1 inh-1: inactive; SMARCA2 activ: inactive

Results for c1cn2cc(-c3ccc4c(c3)OCO4)nc2s1 ?
ssDAF12 agonist: 1.6; hgDAF12 agonist: 16; hcDAF12 agonist: 6.5; DAX1 inh-1: 4.3; DAX1 inh-2: inactive; SMARCA2 activ: inactive; hgDAF12 ag: 16; LXR ag 2: inactive

How did Clc1ccccc1-c1nnc(-c2cccnc2)o1 do in these assays?
ssDAF12 agonist: inactive; hgDAF12 agonist: inactive; hcDAF12 agonist: inactive; DAX1 inh-1: inactive; DAX1 inh-2: inactive; SMARCA2 activ: inactive

Results for CCC[C@H]1[C@@H](OC(=O)NCc2ccc(OC)cc2)CC[C@@]23CCCN2C(=O)CCC[C@@H]13 ?
ssDAF12 agonist: inactive; hgDAF12 agonist: inactive; hcDAF12 agonist: inactive

Results for N/C(=N\OC(=O)c1ccc2c(c1)OCO2)c1cccnc1 ?
ssDAF12 agonist: 1.1; hgDAF12 agonist: 14; hcDAF12 agonist: inactive; DAX1 inh-1: inactive; DAX1 inh-2: inactive; SMARCA2 activ: inactive; hgDAF12 ag: 11; LXR ag 2: inactive

How did COc1ccc(/C=C/C(=O)NC(=S)NNC(=O)c2cccs2)cc1 do in these assays?
ssDAF12 agonist: inactive; hgDAF12 agonist: 13; hcDAF12 agonist: inactive; DAX1 inh-1: inactive; DAX1 inh-2: inactive; SMARCA2 activ: inactive; hgDAF12 ag: inactive; LXR ag 2: inactive

Results for COc1cccc(CNC(=O)C2CCC(CNS(=O)(=O)c3cccc4cccnc34)CC2)c1OC (configuration not stated) ?
ssDAF12 agonist: inactive; hgDAF12 agonist: inactive; hcDAF12 agonist: inactive; DAX1 inh-1: inactive; SMARCA2 activ: inactive

What do the screens show for `O=C(N/N=C\C=C\c1ccco1)c1cc(-c2ccc3ccccc3c2)n[nH]1`?
ssDAF12 agonist: inactive; hgDAF12 agonist: 16; hcDAF12 agonist: inactive; DAX1 inh-1: inactive; DAX1 inh-2: inactive; SMARCA2 activ: inactive; hgDAF12 ag: inactive; LXR ag 2: inactive

Results for COc1cc(NC(=O)CSc2c3c(nc4ccccc24)CCC3)cc(OC)c1OC ?
ssDAF12 agonist: inactive; hgDAF12 agonist: inactive; hcDAF12 agonist: inactive; DAX1 inh-1: inactive; DAX1 inh-2: inactive; SMARCA2 activ: inactive

What do the screens show for `O=C(Nc1ccccc1Cl)O[C@@H]1CC[C@@]23CCCN2C(=O)CCC[C@H]3C1`?
ssDAF12 agonist: inactive; hgDAF12 agonist: inactive; hcDAF12 agonist: inactive

Results for Clc1ncnc2c1oc1ccccc12 ?
ssDAF12 agonist: 1.6; hgDAF12 agonist: 19; hcDAF12 agonist: 6.2; DAX1 inh-1: inactive; DAX1 inh-2: inactive; SMARCA2 activ: inactive; hgDAF12 ag: 16; LXR ag 2: inactive

Results for Cc1ccc2nc(-c3ccc(Cl)cc3)c(Cc3cccc(Cl)c3)n2c1 ?
ssDAF12 agonist: inactive; hgDAF12 agonist: 13; hcDAF12 agonist: inactive; DAX1 inh-1: 3.9; SMARCA2 activ: inactive; hgDAF12 ag: inactive; LXR ag 2: inactive

Results for COc1ccc(CCC(=O)NNC(=S)NCc2ccc(F)cc2)cc1 ?
ssDAF12 agonist: inactive; hgDAF12 agonist: 14; hcDAF12 agonist: inactive; DAX1 inh-1: inactive; DAX1 inh-2: inactive; SMARCA2 activ: inactive; hgDAF12 ag: inactive; LXR ag 2: inactive

Results for O=C(Nc1ccc(O)cc1)c1c(O)c2c([nH]c1=O)CCCC2 ?
ssDAF12 agonist: inactive; hgDAF12 agonist: 14; hcDAF12 agonist: inactive; DAX1 inh-1: 3.7; DAX1 inh-2: inactive; SMARCA2 activ: inactive; hgDAF12 ag: 13; LXR ag 2: inactive

How did CCCCc1cc(=O)oc2cc(C)cc(OCC(=O)Nc3ccccn3)c12 do in these assays?
ssDAF12 agonist: inactive; hgDAF12 agonist: 15; hcDAF12 agonist: inactive; DAX1 inh-1: inactive; DAX1 inh-2: inactive; SMARCA2 activ: inactive; hgDAF12 ag: inactive; LXR ag 2: inactive

Results for CCNC(=S)NNC(=O)c1ccoc1C ?
ssDAF12 agonist: inactive; hgDAF12 agonist: inactive; hcDAF12 agonist: inactive; DAX1 inh-1: inactive; DAX1 inh-2: inactive; SMARCA2 activ: inactive

Results for Cc1ccc(NC(=O)Nc2cnc3ccccc3c2)cc1 ?
ssDAF12 agonist: inactive; hgDAF12 agonist: 15; hcDAF12 agonist: inactive; DAX1 inh-1: 3.7; DAX1 inh-2: inactive; SMARCA2 activ: inactive; hgDAF12 ag: 20; LXR ag 2: inactive

Results for COc1ccc(-n2c(SC/C=C/c3ccccc3)nnc2-c2cccs2)cc1 ?
ssDAF12 agonist: inactive; hgDAF12 agonist: inactive; hcDAF12 agonist: inactive; DAX1 inh-1: inactive; SMARCA2 activ: inactive

How did Cc1ccc(N=C2NC(=O)/C(=C/c3cccs3)S2)cc1C do in these assays?
ssDAF12 agonist: inactive; hgDAF12 agonist: inactive; hcDAF12 agonist: inactive; DAX1 inh-1: inactive; DAX1 inh-2: inactive; SMARCA2 activ: inactive

How did O=C(CCc1ccc(S(=O)(=O)NC2CCCCC2)cc1)NCc1cccnc1 do in these assays?
ssDAF12 agonist: inactive; hgDAF12 agonist: inactive; hcDAF12 agonist: inactive; DAX1 inh-1: inactive; DAX1 inh-2: inactive; SMARCA2 activ: inactive

How did COc1cccc(NC(=O)Cn2nnc(C(=O)Nc3ccccc3)c2N)c1 do in these assays?
ssDAF12 agonist: inactive; hgDAF12 agonist: inactive; hcDAF12 agonist: inactive; DAX1 inh-1: inactive; DAX1 inh-2: inactive; SMARCA2 activ: inactive

Results for O=C(OCC#CCSc1nnc(-c2cccc3ccccc23)o1)c1cc(F)c(F)c(F)c1 ?
ssDAF12 agonist: inactive; hgDAF12 agonist: inactive; hcDAF12 agonist: inactive

How did O=C(Nc1ccccc1)Nc1ccccc1Br do in these assays?
ssDAF12 agonist: inactive; hgDAF12 agonist: 19; hcDAF12 agonist: inactive; DAX1 inh-1: 4.1; DAX1 inh-2: inactive; SMARCA2 activ: inactive; hgDAF12 ag: inactive; LXR ag 2: inactive

How did COc1ccc(Nc2ncnc3c2c(C)c(C)n3CCO)cc1 do in these assays?
ssDAF12 agonist: inactive; hgDAF12 agonist: 16; hcDAF12 agonist: inactive; DAX1 inh-1: inactive; DAX1 inh-2: inactive; SMARCA2 activ: inactive; hgDAF12 ag: 17; LXR ag 2: inactive

What do the screens show for `Cc1ccc(-c2nc3ccc(Br)cn3c2Cc2cccc(F)c2)cc1`?
ssDAF12 agonist: inactive; hgDAF12 agonist: 21; hcDAF12 agonist: inactive; DAX1 inh-1: inactive; SMARCA2 activ: inactive; hgDAF12 ag: 10; LXR ag 2: inactive
